TRPML1 blocker: human mucolipin-1 channel inhibition | 390,000 tested, 0.02% active | Q9GZU1 | activity change, negative = inhibition, % (test concentration not listed) | TRPML1-inducible cells, Ca2+ dye fluorescence, FDSS; hits give low values; inhibition of EC80 agonist-evoked calcium signal; in the data active means activity change below about -50%;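 further: stimulus is agonist 54-4 at its EC80 concentration; on the % scale 0 is the no-effect control and ±100 the full control effect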
Target sequence (Q9GZU1 whole entry, looked up): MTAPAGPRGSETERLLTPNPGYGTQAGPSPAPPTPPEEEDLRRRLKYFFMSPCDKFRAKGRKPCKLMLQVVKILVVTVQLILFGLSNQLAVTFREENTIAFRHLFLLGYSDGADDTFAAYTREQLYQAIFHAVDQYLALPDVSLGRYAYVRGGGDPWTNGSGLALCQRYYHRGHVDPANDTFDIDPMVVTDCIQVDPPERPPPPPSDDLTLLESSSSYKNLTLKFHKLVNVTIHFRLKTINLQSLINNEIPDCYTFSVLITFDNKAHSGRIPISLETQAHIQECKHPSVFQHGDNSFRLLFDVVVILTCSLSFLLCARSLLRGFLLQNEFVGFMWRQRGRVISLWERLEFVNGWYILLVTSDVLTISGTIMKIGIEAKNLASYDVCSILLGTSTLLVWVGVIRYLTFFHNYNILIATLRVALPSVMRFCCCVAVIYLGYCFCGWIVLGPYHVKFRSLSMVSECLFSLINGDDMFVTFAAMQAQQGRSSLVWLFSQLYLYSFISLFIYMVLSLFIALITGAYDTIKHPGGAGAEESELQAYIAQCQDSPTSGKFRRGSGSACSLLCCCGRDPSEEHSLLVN
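Calcium fluorescence in TRPML1-DL cells induced overnight with Tet: a 110 s read after compound pin addition, then a 110 s antagonist read after challenge with 54-4 at 4 uM final (EC80).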
TRPML1 agonist: human mucolipin-1 channel agonism; AID 624414; activation, % (test concentration not listed); 410,000 tested, 0.12% active; TRPML1-expressing cells, Ca2+ dye fluorescence, FDSS; in the data active means activation above about 50%; further: 0% is about no effect
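Agonist activity was taken from a 110 s kinetic Ca2+ dye read on the FDSS after pinning compounds onto TRPML1-DL cells. The cells were seeded at 1,500/well with Tet inducer, incubated about 16 h, then dye-loaded at room temperature.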
Glioma ERSR ind: inducers of ER stress response in human glioma cells. U87-MG GRP78 promoter luciferase reporter, 16 h. Potency, µM, for inactives: at the highest dose activation, hits mostly activators. 420,000 tested, 0.02% active. AID 602332; active means well fitted activation curve with a large enough effect; further: potency means the concentration at half of the fitted maximal effect; series mostly up to about 76 µM; % of control where 0% means no effect; nearly all actives have a fitted effect of over 35% in size
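Stably transfected U87-MG human glioma cells carrying a GRP78-based luminescent sensor were seeded at 1000 cells/well, pin-dosed with compounds and incubated 16 h. Luciferase reagent was then added, and end-point luminescence was read after 10 min at room temperature.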
TRHR ag: activates the human TRH receptor; AID 493084; TRHR cells, calcium flux fluo-8, FDSS agonist mode; activation, % at 2 µM; P34981; 360,000 tested, 0.18% active; in the data active means activation above about 30%; further: 0% is about no effect
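Agonist-mode FDSS calcium read (Ex 480/Em 530, 1 s cycles) in 1536-well TRHR cells with fluo-8 dye, after 10-cycle baseline and 23 nL compound addition; TRH at EC20 (10 nM final) added afterwards for the enhancer phase.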
TRHR enhancer: allosteric enhancers of human TRH receptor; 360,000 tested, 0.66% active; P34981; enhancement, % at 2 µM; AID 493056; TRHR cells, fluo-8 calcium fluorescence, EC20 TRH enhancement; in the data active means enhancement above about 30%; further: 0% is about no effect
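TRHR-expressing cells loaded with fluo-8 calcium dye were read kinetically (ex 480/em 530) during compound addition, then stimulated with an EC20 of TRH (10 nM final). Enhancement of the Gq-mediated intracellular calcium response was scored.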
* = called active by the depositor; ? = inconclusive; . = no result given. Sampled rows, rich in hits. Any-hit rate of the full collection: about 0.8%.

SMILES	TRPML1 blocker	TRPML1 agonist	Glioma ERSR ind	TRHR ag	TRHR enhancer
N/C(COc1ccccc1)=N\NS(=O)(=O)c1ccccc1	-2.8	-0.3	-4.0%	-0.1	31.0*
CC(OC(=O)C1CCN(S(=O)(=O)c2ccc(C(C)(C)C)cc2)CC1)C(=O)N(C)C1CCCCC1 (configuration not stated)	-17.0	94.9*	-1.7%	.	.
CC(C)Oc1ccc(C(=O)NCC2Cc3cc(Cl)cc(-c4ncccn4)c3O2)cc1 (configuration not stated)	.	.	-1.0%	.	.
CC(C)Cc1nn2c(=O)cc(COC(=O)c3ccc(NC(=O)c4cccs4)cc3)nc2s1	-67.9*	1.9	0.8%	-1.6	-1.3
CCOc1ccccc1N(C)C(=O)c1nn(-c2ccc(C)cc2)c(=O)c2c1c1ccccc1n2C	22.7	2.1	.	0.5	0.8
CCCCNC(=O)C[C@@H]1C[C@@]2(C(=O)OCC)CCCC=C2N(Cc2ccc3c(c2)OCO3)C1=O	.	-0.7	.	.	.
COc1cc(=O)n2c(c1C(=O)NC(C)c1ccco1)CCN(Cc1cc3ccccc3o1)CC2 (configuration not stated)	.	.	-5.9%	.	.
Cc1ccc(C)c(C2NC(=O)c3ccccc3N2)c1 (configuration not stated)	-4.8	-0.4	-2.1%	-0.4	37.4*
CSc1nnc(CCNC(=O)c2ccccc2C(F)(F)F)n1-c1ccc(F)cc1	.	.	-2.9%	.	.
COC1=CC(=Cc2c(N)n3nc(CC(=O)N4CCCCC4)sc3nc2=O)C=C(OC)C1=O	9.9	3.2	-2.3%	137.8*	21.8
COc1ccc(-c2nc(N3CCN(S(=O)(=O)c4ccc(F)cc4)CC3)c3ccccc3n2)cc1	55.9	0.6	1.0%	-0.7	39.4*
Cc1ccc(-c2nc3ccccc3[nH]2)s1	-2.4	-0.6	-8.7%	-1.3	35.2*
COc1cc(/C=C2\SC(=S)N(C(C(=O)O)c3ccccc3)C2=O)ccc1O (configuration not stated)	-6.4	14.9	-4.4%	50.0*	0.5
CC(C)(C)n1ncc2c(=O)n(Cc3ccc(C#N)cc3F)cnc21	22.9	0.1	-4.0%	.	.
CC12CCC(C(=O)N(c3ccccc3Cl)C1=O)C2(C)C (configuration not stated)	1.9	-0.5	3.8%	0.2	33.9*
CC(=O)c1c(Cl)nc2ccc(Br)cc2c1-c1ccccc1	.	.	-1.9%	-0.1	35.0*
O=C(O)CSC1CC(=O)N(c2ccc(Br)cc2)C1=O (configuration not stated)	-28.1	-0.3	-5.8%	-0.3	40.4*
CC(=O)OCCn1c2nc(=O)[nH]c(=O)c-2nc2cc(C)c(C)cc21	-22.2	117.4*	-4.8%	161.5*	124.5*
CC(=O)Nc1ccc(N2C(=O)c3cccc4c(O)ccc(c34)C2=O)cc1	-5.8	71.9*	-10.9%	199.4*	34.5*
CCCCOc1cccc(C(=O)Nc2cccc(-c3nc4ncccc4o3)c2C)c1	-10.9	0.2	-3.3%	-1.6	43.3*
CC(NC(=O)c1cccnc1)c1nnc2n1CCN(Cc1ccc(F)cc1F)CC2 (configuration not stated)	.	.	-4.6%	.	.
Cc1cccc(NC(=O)c2sc3nc(-c4cc5ccc(O)cc5oc4=O)[nH]c(=O)c3c2C)c1	?	112.4*	-2.9%	0.4	10.2
CC1C(c2ccccc2)N(C)C(c2ccccc2)C(C)C1(O)C#Cc1ccccc1 (configuration not stated)	9.1	1.9	-4.7%	0.9	38.6*
N#C/C(=C/c1ccc(O)cc1)c1nc(-c2ccc(-c3ccccc3)cc2)cs1	14.4	0.8	-0.6%	1.7	43.3*
CCc1cc2c(COC(=O)c3cccc(S(C)(=O)=O)c3)cc(=O)oc2cc1O	8.5	1.4	-2.5%	0.3	-0.5
SMILES	TRPML1 blocker	TRPML1 agonist	Glioma ERSR ind	TRHR ag	TRHR enhancer
O=C1S/C(=C/c2ccc(N3CCOCC3)o2)C(=O)N1Cc1ccc(F)cc1	-13.9	20.3	0.2%	35.3*	-5.8
CCn1c(-c2ccccc2F)nc2cc(NC(C)=O)cc(C(=O)N(C)Cc3cn(C)nc3C)c21	.	.	-4.8%	.	.
O=C(Nc1ccc(S(=O)(=O)N2CCOCC2)cc1)c1ccc(S(=O)(=O)N2CCOCC2)cc1	7.4	-0.3	-4.9%	1.0	7.6
Cn1cc(Br)c(C(=O)NNC(=O)c2ccc(Br)cc2)n1	-2.9	0.9	-0.9%	0.0	1.3
COc1ccc(C(=O)NC2CCCc3ccccc32)cc1OC1CCN(C(C)=O)CC1 (configuration not stated)	-54.2*	0.1	0.7%	-0.8	-1.8
Cc1ccc(O)c(C(=O)c2cc(C#N)c(=O)n(-c3nccs3)c2)c1	-6.4	62.8*	1.1%	-0.1	9.2
COC(=O)c1c(NC(=O)C2c3ccccc3Oc3ccccc32)sc2c1CCC(C(C)(C)C)C2 (configuration not stated)	-19.6	-0.4	-3.6%	1.6	25.6
COC(=O)C(C)Oc1cc(OC(C)C(=O)OC)c2c(C)c(Cl)c(=O)oc2c1 (configuration not stated)	4.3	-0.7	39.8µM*	-0.1	7.7
O=C(NCCN1Cc2ccccc2OC(c2ccccc2F)C1)c1cncs1 (configuration not stated)	.	.	-4.2%	.	.
C/C(=N\NC(=O)C(O)c1ccccc1)c1ccc(Br)s1 (configuration not stated)	-5.3	1.7	-1.0%	-0.4	37.5*
CC(C)N1CCc2c(sc(NC(=O)c3ccc4ccccc4c3)c2C(N)=O)C1	1.3	9.1	-5.2%	30.7*	9.7
CN(C)c1ccc(/C=C(\C#N)C(=O)c2ccccc2)cc1	?	71.8*	5.9%	138.4*	29.0
Cc1onc(-c2ccccc2)c1C(=O)NNC(=S)NC(=O)c1ccc(Cl)cc1Cl	17.7	91.1*	?	35.1*	1.7
COc1cccc(C(=O)N2CCN(Cc3ccccc3C(F)(F)F)CC2)c1	-5.8	0.2	-3.0%	0.1	2.4
O=C(CCn1nnc2ccccc21)Nc1nnc(COc2ccccc2F)s1	4.9	-0.8	-5.9%	0.3	31.7*
CNC(=O)[C@@H]1C[C@H](NC2CCCCCCC2)CN1Cc1cccc(OC)c1OC	.	.	-3.5%	.	.
CN1CCc2c(sc(NC(=O)c3ccc(S(=O)(=O)N4CCCCCC4)cc3)c2C(N)=O)C1	-22.6	22.5	-2.9%	51.3*	3.2
O=C(N[C@@H]1C/C=C\C[C@H](CC(=O)N(CCO)Cc2ccccc2)C(=O)NC[C@@H](c2ccccc2)OC1=O)OCC1c2ccccc2-c2ccccc21	-0.4	-0.4	7.4%	.	.
CC1CC(C)CN(CCCSc2ccccc2)C1 (configuration not stated)	-2.1	-0.8	-2.5%	-0.5	31.9*
COc1ccc(N2CC(C(=O)Nc3ccc([N+](=O)[O-])cc3Br)CC2=O)cc1 (configuration not stated)	-0.9	-0.8	-3.5%	-0.1	-0.3
O=C(NCCCN1CCCC1=O)c1cccc(NS(=O)(=O)c2ccccc2)c1	-6.0	-0.8	-1.6%	0.1	3.4
COc1ccc(S(=O)(=O)N2CCc3cc4c(cc3C2C)OCCCO4)cc1 (configuration not stated)	-50.8*	0.8	-2.4%	0.2	-1.9
CN1CCN(S(=O)(=O)c2cccc(C(=O)Nc3nc(-c4ccccc4)cs3)c2)CC1	62.3	1.5	2.1%	-1.1	8.9
CCOc1ccc(CNC(=O)CS(=O)(=O)Cc2nc(-c3ccc(OC)cc3)oc2C)cc1	-8.5	-0.3	-0.6%	0.5	-5.8

Compound activity deposited in PubChem by National Center for Advancing Translational Sciences (NCATS).
